Several values for one entry are separate records, joined by “and”; a condition that tells them apart may be missing. Equal values may be shown once. Out of some 16,000 compounds screened, about 5,700 (36%) were called active. Roughly 24% stayed inconclusive and do not appear here. This is one part of the list. A number with no mark means an inactive call. The call rests on the fitted dose curve; in most records, active means well fitted curve in the direction sought with a large enough effect; inconclusive means small, poorly fitted or top-dose-only effect, or effect the other way; inactive means no such curve, though single readings can be large or run the other way.
On the % scale 0 is the no-effect control and ±100 the full control effect.

This experiment deals with Cytochrome P450 1A2 (Homo sapiens) (UniProt P05177). The experiment is described as follows: Cytochrome panel assay with activity outcomes. Conditions: recombinant CYP, pro-luciferin dealkylation, luminescence, p450-cyp1a2; series mostly up to 57.1 µM; activity, negative = inhibition: at the top concentration.
Sequence of Cytochrome P450 1A2 (Homo sapiens) (P05177 whole entry, looked up): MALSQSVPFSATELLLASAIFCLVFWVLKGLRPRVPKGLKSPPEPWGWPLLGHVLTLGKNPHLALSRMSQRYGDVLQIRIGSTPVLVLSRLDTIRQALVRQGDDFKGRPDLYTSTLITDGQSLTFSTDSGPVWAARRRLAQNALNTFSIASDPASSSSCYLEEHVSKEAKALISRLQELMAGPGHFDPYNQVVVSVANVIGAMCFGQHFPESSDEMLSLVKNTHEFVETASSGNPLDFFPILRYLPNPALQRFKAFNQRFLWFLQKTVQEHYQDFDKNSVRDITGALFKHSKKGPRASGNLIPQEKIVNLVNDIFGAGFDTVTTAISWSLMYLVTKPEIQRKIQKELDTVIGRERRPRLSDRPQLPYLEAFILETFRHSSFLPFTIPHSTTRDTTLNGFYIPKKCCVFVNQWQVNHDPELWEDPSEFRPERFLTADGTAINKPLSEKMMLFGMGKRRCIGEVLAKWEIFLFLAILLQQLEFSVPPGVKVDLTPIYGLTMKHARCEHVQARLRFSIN
As for `O=C(CCCC(=O)OCC(=O)c1ccc(Cl)cc1Cl)Nc1cc(C(F)(F)F)ccc1Cl`, the AC50 was 2820 nM (active).
`COc1ccc2[nH]cc(CCNc3ccnc(-c4cccc(NS(C)(=O)=O)c4)n3)c2c1`: the AC50 was 1580 nM (active).
On to `OC1(c2ccc(OC(F)F)cc2)CSC(=Nc2cccnc2)N1C1CC1` (stereo not given), for which the AC50 was 1120 nM (active).
In the case of `CCCCOC1(c2ccccc2)OC(=O)c2ccccc21` (stereo not given), the “activity, negative = inhibition” value is -28.7%.
With `N#C/C(=C\c1ccc(Cl)cc1)c1nc2ncccc2[nH]1`, the AC50 is 2000 nM (active).
With `c1cc(NNc2cccc(-c3nn[nH]n3)c2)cc(-c2nn[nH]n2)c1`, the “activity, negative = inhibition” value was -15.5% [at 2.29 µM].
For `C=CC[C@@H]1C=C[C@H](O/N=C2\c3cc(OC)ccc3O[C@H](c3cccc(OC)c3)[C@H]2O)[C@H](CO)O1`, the activity, negative = inhibition is -7.04% [at 11.4 µM].
For the molecule `COc1cccc(-c2cc(C(F)(F)F)n3ncc(S(=O)(=O)c4ccccc4)c3n2)c1`, the “activity, negative = inhibition” value was -19.7%.
On to `O=C(CSc1nc2ccccc2[nH]1)Nc1c(F)cccc1F`, for which the AC50 is 8910 nM (active).
Turning to `CO[C@@H]1COC(=O)CC=C[C@@H](C)[C@@H]2C=C[C@H](O)[C@@H](COC(=O)[C@H](C)NC(=O)CC=C[C@H]1C)O2`, the activity, negative = inhibition was -7.89% [at 11.4 µM].
In the case of `Clc1ccccc1-c1nc(NCc2cccs2)c2ccccc2n1`, the AC50 is 1000 nM (active).
Still for that read-out and setting: under `c1ccc(Nc2nc(-c3ccoc3)nc3ccccc23)cc1` stands 200 nM (active); under `C/C(=N\NC(N)=S)c1ccc[nH]1`, 3160 nM (active); under `Cc1[nH]nc(N2CCCCCC2)c1[N+](=O)[O-]`, 2000 nM (active).
As to `COc1ccc(/C=N/n2c(C)nnc2C)c(OC)c1`, the half-maximal activity concentration (AC50) was 14100 nM (active).
As for `Cc1nc(Oc2ccc(Cl)cc2)c2oc3ccccc3c2n1`, the AC50 was 141 nM (active).
Take `CC(Oc1ccccc1)c1ccnn1S(=O)(=O)c1ccccc1` (stereo not given): the AC50 was 25100 nM (active).
For the molecule `Cn1c(=O)c(-c2ccc(F)cc2)nc2cncnc21`, the AC50 was 158 nM (active).
Consider `COc1ncc2nc(-c3ccccc3)c(=O)n(-c3ccccc3)c2n1`, for which the AC50 was 2000 nM (active).
For the molecule `Cc1ccc(C2C(C(=O)c3ccco3)=C(O)C(=O)N2c2nnc(C)s2)cc1` (stereo not given), the “activity, negative = inhibition” value was 3.47%.
For `O=C(NC(=S)NNC(=O)c1cccs1)c1ccco1`, the “activity, negative = inhibition” value was 12.9%.
For `CC1Cc2ccccc2N1C(=O)Cn1cc([N+](=O)[O-])cn1` (stereo not given), the “activity, negative = inhibition” value was -18.3%.
On to `COc1ccc2[nH]cc(CCNc3ccnc(-c4ccccc4C)n3)c2c1`, for which the AC50 was 316 nM (active).
For `CCOC(=O)CC(NC(=O)c1cccs1)c1ccc(OCC)cc1` (stereo not given), the half-maximal activity concentration (AC50) was 12600 nM (active).
Consider `O=C(Nc1cccc(F)c1)N1CCCC2(CCN(C(=O)c3ccncc3)CC2)C1`, for which the AC50 was 12600 nM (active).
Take `CC(=O)N1CCC2(CC1)CCN(C(=O)Nc1cccc(F)c1)CC2`: the “activity, negative = inhibition” value was -4.16%.
Same read-out and setting: under `Cc1cc(C)c(S(=O)(=O)N2CCN(c3ccc([N+](=O)[O-])c(NCC4CCCO4)c3)CC2)c(C)c1` (stereo not given) stands -29.3%; under `COc1ccc2c(c1)CCC1C2CC[C@]2(C)[C@H](NCCCCCCN3C(=O)C=CC3=O)CC[C@@H]12` (stereo not given in full), -3.41%.
As for `CC(=O)Nc1ccc(OCC(O)Cn2cnc3ccccc32)cc1` (stereo not given), the AC50 entry is “inactive”.
On to `COc1ccc(S(N)(=O)=O)cc1C(=O)NCCCN1CCN(c2ccc(C)cc2)CC1`, for which the “activity, negative = inhibition” value is -4.28%.
For `O=[N+]([O-])c1ccc(Cl)c(-c2ccc(/C=N/c3c(-c4ccco4)nc4ccccn34)o2)c1`, the “activity, negative = inhibition” value is -21.9%.
In the case of `CC(C)CC(C(=O)NCC1CCCO1)N(C(=O)Cn1nnc(-c2ccc(F)cc2)n1)c1ccccc1F` (stereo not given), the “activity, negative = inhibition” value was -7.92%.
As to `C/C(CCN1CCCCc2nc(C)c(C)cc21)=N\O[C@@H](C)c1cn([C@H](CO)Cc2ccccc2)nn1`, the activity, negative = inhibition is -1.07% [at 11.4 µM] and -1.23% [at 11.4 µM].
Turning to `CN1CCN(c2ncc3nc(-c4cccs4)c(=O)n(C[C@H]4CCCO4)c3n2)CC1`, the AC50 is 12600 nM (active).
With `O=c1c(-c2ccccc2)nc2cnc(N3CCOCC3)nc2n1C1CC1`, the AC50 is 3160 nM (active).
Still for that read-out and setting: under `Cc1ccc(OCC(=O)Nc2ccc(Cl)cc2)c(-n2nc3ccccc3n2)c1` stands 3550 nM (active); under `CCCN=Cc1c(CCC)[nH]n(-c2nc3ccccc3s2)c1=O`, 562 nM (active).
As for `CCOC(=O)/C(C#N)=C\N(C)C`, the “activity, negative = inhibition” value is -18.7%.
Turning to `Cc1ccc(S(=O)(=O)N2CCN(C(=O)c3ccccc3)C2C(C)C)cc1` (stereo not given), the “activity, negative = inhibition” value is -9.28%.
Turning to `CCOc1ccc(-n2c(SCC(=O)Nc3ccc(OC)cc3OC)nc3c(c2=O)SCC3)cc1`, the “activity, negative = inhibition” value was -16.2%.
In the case of `O=C(COc1ccccc1Cl)Nc1cc(Cl)ccc1Oc1ccccc1`, the AC50 was 2510 nM (active).
Regarding `Cc1cc(N2C(=O)C(O)=C(C(=O)c3cccs3)C2c2cccc(O)c2)no1` (stereo not given), the “activity, negative = inhibition” value was -1.3%.
`CS(=O)(=O)c1ccc([C@H](O)[C@H](CO)NC(=O)C(Cl)Cl)cc1`: the “activity, negative = inhibition” value was -1.73% [at 25.6 µM].
`NC(N)=NC[C@@H]1CCCCCCN1`: the activity, negative = inhibition was -17.8% [at 11.4 µM].
`CC[C@@H](CS(=O)(=O)O)[N+](=O)[O-]`: the activity, negative = inhibition was -0.979% [at 11.4 µM].
Regarding `CCOC(=O)c1c(C)n(C)c2ccc(OC(=O)c3ccco3)cc12`, the AC50 is 355 nM (active).
On the same count and under the same terms, then `CN(C)c1ccc(-c2nc(NCCc3cnc[nH]3)c3ccccc3n2)cc1`, with 631 nM (active).
As to `COC(=O)c1cc(=O)n(C2CC2)c(=NC2CC2)s1`, the AC50 is 2000 nM (active).
On to `CCCn1c(C)nc2c(c1=O)c1nc3ccccc3nc1n2CCC1=CCCCC1`, for which the AC50 is 25100 nM (active).
Consider `Cc1cc(=O)oc(C)c1C(=O)NCCCN1CCN(c2ccc(F)cc2)CC1`, for which the “activity, negative = inhibition” value was 4.74%.
